Laboratory results: publication PMC4336329 (PLoS ONE, 2015)
The campaign covered roughly 310,000 compounds. About 14,000 (4.5%) showed an effect of 50% or more. Effects have a minus sign here. This excerpt belongs to a sample that is enriched for strong results.

Each compound was assayed against human ether-à-go-go-related gene (hERG) potassium channel (human, UniProt Q12809) (assay: primary screen, population patch clamp on CHO cells stably expressing hERG; higher = less effect of the substance).
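Further: peak tail current of the secondary pulse compared with the same well before compound.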

Sequence of human ether-à-go-go-related gene (hERG) potassium channel (Q12809 whole entry, looked up): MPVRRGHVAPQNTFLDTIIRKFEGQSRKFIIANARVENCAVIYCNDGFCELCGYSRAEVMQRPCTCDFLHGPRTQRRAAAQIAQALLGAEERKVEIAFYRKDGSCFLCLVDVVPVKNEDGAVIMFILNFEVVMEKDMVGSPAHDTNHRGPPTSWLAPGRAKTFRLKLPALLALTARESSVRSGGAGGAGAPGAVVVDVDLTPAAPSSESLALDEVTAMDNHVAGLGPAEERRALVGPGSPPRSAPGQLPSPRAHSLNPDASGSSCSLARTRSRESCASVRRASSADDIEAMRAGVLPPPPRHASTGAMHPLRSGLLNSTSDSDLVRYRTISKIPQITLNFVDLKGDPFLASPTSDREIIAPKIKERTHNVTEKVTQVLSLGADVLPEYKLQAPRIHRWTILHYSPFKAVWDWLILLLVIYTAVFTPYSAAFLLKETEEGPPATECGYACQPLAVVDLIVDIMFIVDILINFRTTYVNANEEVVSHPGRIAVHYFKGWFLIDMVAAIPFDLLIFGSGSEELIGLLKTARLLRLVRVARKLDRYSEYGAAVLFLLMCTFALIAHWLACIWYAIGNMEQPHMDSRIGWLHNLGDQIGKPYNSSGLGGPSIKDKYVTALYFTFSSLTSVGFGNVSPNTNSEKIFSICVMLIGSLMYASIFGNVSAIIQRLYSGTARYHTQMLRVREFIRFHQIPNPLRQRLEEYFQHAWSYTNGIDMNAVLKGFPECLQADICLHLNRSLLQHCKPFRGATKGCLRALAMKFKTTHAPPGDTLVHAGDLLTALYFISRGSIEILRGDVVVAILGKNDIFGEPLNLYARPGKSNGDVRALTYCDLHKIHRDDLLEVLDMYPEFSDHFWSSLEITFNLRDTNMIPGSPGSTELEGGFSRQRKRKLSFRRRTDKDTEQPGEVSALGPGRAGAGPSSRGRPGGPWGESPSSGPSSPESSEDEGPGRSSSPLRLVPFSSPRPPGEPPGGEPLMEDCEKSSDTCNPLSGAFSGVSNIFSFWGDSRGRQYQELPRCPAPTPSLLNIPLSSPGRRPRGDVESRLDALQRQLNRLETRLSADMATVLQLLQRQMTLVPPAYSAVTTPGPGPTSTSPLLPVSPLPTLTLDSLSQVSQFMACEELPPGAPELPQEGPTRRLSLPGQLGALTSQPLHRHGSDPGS

Compared with O=C(/C=C/c1ccc(O)c(O)c1)NC(=O)c1ccccc1O, COC(=O)c1ccccc1NC(=O)c1ccc2c(c1)OCCO2 is lower in “hERG current change (%, negative = inhibition) at 10uM” value: 6.74% for the first, 1.86% for the second.

First: Cc1ccc(-c2nc(CS(=O)(=O)CC(=O)NCc3cccc(F)c3)c(C)o2)cc1
Second: Cc1cc([N+](=O)[O-])nn1CCCC(=O)NCc1ccc(F)cc1
The “hERG current change (%, negative = inhibition) at 10uM” value of the first is higher: 9.53% for the first, -0.962% for the second.

First: COc1ccc(S(=O)(=O)N2CCOCC2)c(C)c1C
Second: COc1ccccc1N1CCN(C(=O)CCCn2nc(C)c([N+](=O)[O-])c2C)CC1
The “hERG current change (%, negative = inhibition) at 10uM” value of the first is higher: 5.99% for the first, -19.1% for the second.

Going from CC(C)(C)c1ccc(C(=O)N2CCC3(CC2)NCCc2[nH]cnc23)cc1 to Cc1ccc(C(=O)N2CCC3(CC2)NCCc2[nH]cnc23)cc1, the “hERG current change (%, negative = inhibition) at 10uM” value falls from -8.51% to -53.9%.

Going from CCOc1ccc(C(=O)N2CCC3(CC2)NCCc2[nH]cnc23)cc1 to COc1ccc(C(=O)N2CCC3(CC2)NCCc2[nH]cnc23)cc1, the “hERG current change (%, negative = inhibition) at 10uM” value rises from -70.1% to -18.8%.

Going from O=C(c1ccc(F)c(F)c1)N1CCC2(CC1)NCCc1[nH]cnc12 to O=C(c1ccc(F)cc1)N1CCC2(CC1)NCCc1[nH]cnc12, the “hERG current change (%, negative = inhibition) at 10uM” value falls from 10.3% to 4.43%.

Going from O=C(c1ccc(Br)cc1)N1CCC2(CC1)NCCc1[nH]cnc12 to O=C(c1ccccc1)N1CCC2(CC1)NCCc1[nH]cnc12, the “hERG current change (%, negative = inhibition) at 10uM” value rises from -65.8% to 26.6%.

First: CCOc1ccc(C(=O)N2CCC3(CC2)NCCc2[nH]cnc23)cc1OCC
Second: CCOC(=O)c1ccc2[nH]c3c(c2c1)CCCC3
The “hERG current change (%, negative = inhibition) at 10uM” value of the first is higher: 22.6% for the first, -19.2% for the second.

Going from O=C(NCc1ccco1)c1ccccc1NS(=O)(=O)c1cccs1 to Cc1ccc(S(=O)(=O)Nc2ccccc2C(=O)N2CCN(C)CC2)cc1, the “hERG current change (%, negative = inhibition) at 10uM” value falls from 3.9% to -3.2%.

First: Cc1ccc(Cn2ccsc2=NC(=O)COC(=O)C(C)C)cc1
Second: CCOC(=O)Nc1ccc2c(c1)N(C(=O)N(C)C)c1ccccc1CC2
The “hERG current change (%, negative = inhibition) at 10uM” value of the first is lower: -15.3% for the first, -6.99% for the second.

Going from CSc1nnc2n(C)c3c(c(=O)n12)C1(CCCC1)Cc1ccccc1-3 to CCOC(=O)Nc1ccc2c(c1)N(C(=O)C(C)N1CCCC1)c1ccccc1CC2.Cl (stereo not drawn), the “hERG current change (%, negative = inhibition) at 10uM” value falls from 2.33% to -60.2%.

Going from O=C(CNc1ccc(Br)cc1)NNC1=NCCC1 to CCOC(=O)Nc1ccc2c(c1)N(C(=O)OC)c1ccccc1CC2, the “hERG current change (%, negative = inhibition) at 10uM” value falls from 1.72% to -2.44%.

First: CCc1ccc(CNCCc2c[nH]c3ccccc23)cc1.O=C(O)C(=O)O
Second: COC(=O)C1=C(C)NC(C)=C(C(=O)OCCN(C)Cc2ccccc2)C1c1cccc([N+](=O)[O-])c1.Cl (stereo not drawn)
The “hERG current change (%, negative = inhibition) at 10uM” value of the first is lower: -40.9% for the first, 0.0465% for the second.

Going from CCOC(=O)Nc1ccc2c(c1)N(C(=O)CCN1CCN(C)CC1)c1ccccc1S2.Cl to CCOC(=O)Nc1ccc2c(c1)N(C(=O)CN1CCN(C)CC1)c1ccccc1S2.Cl, the “hERG current change (%, negative = inhibition) at 10uM” value falls from -15.2% to -64.4%.

Compared with CCOC(=O)Nc1ccc2c(c1)N(C(=O)N1CCN(C)CC1)c1ccccc1S2.Cl, CCOC(=O)Nc1ccc2c(c1)N(C(=O)CCN(C)C)c1ccccc1CC2 is higher in “hERG current change (%, negative = inhibition) at 10uM” value: -46% for the first, -40.7% for the second.

Going from CCOC(=O)Nc1ccc2c(c1)N(C(=O)CCN(CC)CC)c1ccccc1CC2 to CCN(CC)CCC(=O)N1c2ccccc2CCc2ccc(NC(=O)OC)cc21.Cl, the “hERG current change (%, negative = inhibition) at 10uM” value rises from -50.3% to -8.57%.

First: C=CCSc1nc(N(CC)CC)c2sccc2n1
Second: CCOC(=O)CNC(=O)Cn1cnc2c(nnn2-c2cccc(OC)c2)c1=O
The “hERG current change (%, negative = inhibition) at 10uM” value of the first is lower: -12.4% for the first, 17.5% for the second.

Going from CC(=O)c1cccc(N2C(=O)C3C4CCC(C4=C(C)C)C3C2=O)c1 (stereo not drawn) to COc1cccc(-n2cnc3sc(C)c(C)c3c2=O)c1, the “hERG current change (%, negative = inhibition) at 10uM” value falls from 21.1% to -12%.

Compared with COc1cc(CSc2nnnn2-c2ccc(C)cc2)cc(OC)c1OC, COc1cc(/C=C/c2noc(-c3ccccc3O)n2)cc(OC)c1OC is higher in “hERG current change (%, negative = inhibition) at 10uM” value: 8.81% for the first, 9.26% for the second.

Going from N#Cc1nc(-c2ccco2)oc1NCCc1ccccc1 to CC(=O)N1CCN(c2ccc(NC(=O)c3ccc(OCc4ccccc4)cc3)cc2)CC1, the “hERG current change (%, negative = inhibition) at 10uM” value rises from -5.59% to 16.7%.

Going from CCCc1cc(=O)oc2cc(C)c3c(C)coc3c12 to COc1ccc([N+](=O)[O-])c(OC)c1C(=O)NC(=O)Nc1nc(C)cc(C)n1, the “hERG current change (%, negative = inhibition) at 10uM” value rises from 5.51% to 18%.

Going from O=C(NCc1cccc(Cl)c1)C1CCC(=O)N(CCN2CCOCC2)C1 (stereo not drawn) to Cc1cccc(NC(=O)N2CCCCCC2)c1, the “hERG current change (%, negative = inhibition) at 10uM” value falls from 20.5% to -8.87%.

Compared with CC(OC(=O)CCC(=O)c1cccs1)C(=O)NC1CCCCC1C (stereo not drawn), CC(OC(=O)c1cccs1)C(=O)NC1CCCCC1C (stereo not drawn) is lower in “hERG current change (%, negative = inhibition) at 10uM” value: -6.24% for the first, -66.7% for the second.

Compared with CC(OC(=O)c1cccs1)C(=O)NC1CC1 (stereo not drawn), Cc1cccc(C(=O)Oc2csc(=S)n2C(=O)c2cccc(C)c2)c1 is higher in “hERG current change (%, negative = inhibition) at 10uM” value: -5.98% for the first, 6.76% for the second.

Compared with COc1cc(C(c2c(C)[nH][nH]c2=O)c2c(C)[nH][nH]c2=O)ccc1OC(=O)c1cccc([N+](=O)[O-])c1, Cc1cc([N+](=O)[O-])nn1CCCC(=O)N1CCN(c2ccc(F)cc2)CC1 is lower in “hERG current change (%, negative = inhibition) at 10uM” value: 10.4% for the first, -53.2% for the second.

Compared with Cc1c(Cl)c([N+](=O)[O-])nn1CCCC(=O)N1CCN(c2ccccc2)CC1, Cc1c(Br)c([N+](=O)[O-])nn1CCCC(=O)N1CCN(c2ccccc2)CC1 is higher in “hERG current change (%, negative = inhibition) at 10uM” value: -58% for the first, -32.4% for the second.

Compared with Cc1nn(CC(=O)N2CCN(c3ccccc3)CC2)c(C)c1[N+](=O)[O-], Cc1nn(CCCC(=O)N2CCN(c3ccc(F)cc3)CC2)c(C)c1[N+](=O)[O-] is lower in “hERG current change (%, negative = inhibition) at 10uM” value: -9.49% for the first, -62.1% for the second.

Going from Cc1cc([N+](=O)[O-])nn1CCCC(=O)N1CCN(c2ccccc2)CC1 to Cc1c(Cl)c([N+](=O)[O-])nn1CCCC(=O)O, the “hERG current change (%, negative = inhibition) at 10uM” value rises from -21.4% to 9.17%.

For CCOC(=O)C1CCC2(CC1)C(C#N)=C(N)Oc1n[nH]c(C)c12 (stereo not drawn), the “hERG current change (%, negative = inhibition) at 10uM” value was -14.2%.
